FLuc inh-1 = blocks purified firefly luciferase enzyme activity; P08659; purified P. pyralis luciferase, luminescence, biochemical; Potency, µM (series often up to 115 µM), most hits filed as inhibitors; 2.5% of 76,000 active; AID 1347043; also: % is scaled to controls: 0 for no effect and ±100 for the full control effect; nearly all actives have a fitted effect of over 65% in size
Target sequence (P08659 whole entry, looked up): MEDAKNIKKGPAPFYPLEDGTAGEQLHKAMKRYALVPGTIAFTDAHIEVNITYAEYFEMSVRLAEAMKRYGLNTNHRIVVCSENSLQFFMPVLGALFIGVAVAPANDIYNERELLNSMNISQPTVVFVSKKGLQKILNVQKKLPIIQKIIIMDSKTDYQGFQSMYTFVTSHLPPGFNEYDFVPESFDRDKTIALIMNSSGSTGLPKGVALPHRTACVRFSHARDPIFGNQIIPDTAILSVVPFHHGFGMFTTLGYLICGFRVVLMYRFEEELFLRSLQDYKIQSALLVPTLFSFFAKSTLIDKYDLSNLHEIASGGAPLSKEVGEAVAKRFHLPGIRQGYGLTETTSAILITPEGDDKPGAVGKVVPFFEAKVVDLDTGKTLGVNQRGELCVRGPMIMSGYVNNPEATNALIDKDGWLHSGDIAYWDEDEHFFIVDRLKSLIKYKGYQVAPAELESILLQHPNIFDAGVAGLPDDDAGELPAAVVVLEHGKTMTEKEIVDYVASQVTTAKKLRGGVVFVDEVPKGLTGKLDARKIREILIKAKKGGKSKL
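Inhibitors were tested against purified firefly luciferase in a biochemical, low-substrate format (both substrates at 10uM) and luminescence measured with a CCD imager.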
hNpr1 antagonist = antagonists of human natriuretic peptide receptor Npr1 | HEK293 hNpr1 GloSensor cGMP, ANP-stimulated luminescence | 1.6% of 76,000 active | Potency, µM (titrated, usually from 46.3 µM), without a hit: at the highest dose activity change, negative = inhibition, actives largely listed as inhibitors; calls by dose curve; also: % is scaled to controls: 0 for no effect and ±100 for the full control effect; nearly all actives have a fitted effect of over 60% in size
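Compound pre-incubated 30 min at room temperature on GloSensor-loaded HEK293 cells stably carrying hNpr1 and the pGS-40F cGMP biosensor. Stimulation uses hNppA at 0.1 nM final; luminescence is taken at baseline and 20 min post-agonist.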
3T3 cytotox = NIH 3T3 cell cytotoxicity. Potency, µM (doses to about 96.7 µM), for inactives: at the highest dose activity change, negative = cytotoxicity, actives largely listed as inhibitors. NIH 3T3 viability, CellTiter-Glo ATP luminescence, 48-72 h. 4.3% of 94,000 active; also: % is scaled to controls: 0 for no effect and ±100 for the full control effect; nearly all actives have a fitted effect of over 55% in size
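First NIH 3T3 cells are plated at 400 cells/well; next compound is pinned in; then plates incubate 48 or 72 hr at 37 °C; finally CellTiter-Glo is added and luminescence read after 10 min.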
HEK cytotox = cytotoxic compounds in HEK 293 cells | HEK 293 viability, ATP luminescence (CellTiter-Glo), 48-72 h | Potency, µM (top dose mostly 115 µM), for inactives: at the top dose activity change, negative = cytotoxicity, actives largely listed as inhibitors | 6.6% of 94,000 active; also: % is scaled to controls: 0 for no effect and ±100 for the full control effect; nearly all actives have a fitted effect of over 60% in size
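CellTiter-Glo luminescence (cellular ATP) was read after 48 or 72 hr of compound exposure at 37 degree Celsius. Cells were HEK 293 plated at 250 cells/well.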
FLuc SDR -ATP = stabilizes firefly luciferase without ATP. Purified FLuc-C-HiBiT, Nano-Glo HiBiT luminescence, no ATP. shares compounds with FLuc inh-1. Potency, µM (top dose mostly 32.7 µM), inactives show at the top dose activation (signal gain), hits mostly activators. 7.8% of 1,300 active; also: nearly all actives have a fitted effect of over 55% in size
FLuc SDR ATP = stabilizes firefly luciferase with ATP present. Potency, µM (titrated, usually from 32.7 µM), for inactives: top-dose activation (gain of signal), hits mostly activators. purified FLuc-C-HiBiT + ATP, HiBiT complementation luminescence. 8.7% of 1,300 active. shares compounds with FLuc inh-1. AID 1963319;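 also: signal reports ligand binding via conformational change of the enzyme rather than luciferase catalysis; % of control where 0% means no effect; nearly all actives have a fitted effect of over 55% in size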
FLuc inh-2 = inhibitors of firefly luciferase enzymatic activity; shares compounds with FLuc inh-1; purified FLuc-C-HiBiT enzyme, luciferin luminescence; Potency, µM (highest dose often 32.7 µM), without a hit: at the highest dose activity change, negative = inhibition, usual class: inhibitors; 42% of 1,300 active; AID 1963320; also: % is scaled to controls: 0 for no effect and ±100 for the full control effect; nearly all actives have a fitted effect of over 70% in size
Starred values were filed as active, the others as inactive; i = inactive; ? = inconclusive; nt = not tested or not shown; [ ] = another dose, or the depositor's remark. Shown are actives, neighbours in structure and some others; about 11% of the full set was active somewhere. Unless noted, calls follow the shape of the dose curve; as a rule, active = well fitted curve in the direction sought with a large enough effect; inconclusive = small, poorly fitted or top-dose-only effect, or another doubt; inactive = no such curve, though single readings can be large; an effect the other way counts as inactive or inconclusive. Potency is read from the fitted curve at half-maximal effect.

SMILES	FLuc inh-1	hNpr1 antagonist	3T3 cytotox	HEK cytotox	FLuc SDR -ATP	FLuc SDR ATP	FLuc inh-2
O=C(Nc1ccccc1)c1nc2c(o1)CCN(Cc1ccc(O)cc1)CC2	0.56µM*	25µM*	-30%[138 µM]	?	?	?	5.1µM*
O=C1CCN(Cc2cccnc2)CCCC(C(=O)NCCC2=CCCCC2)CCN1 (stereo unspecified)	i	-1%	-4%	-8%	nt	nt	nt
COc1cccc(-c2cc(C3CCN(C(=O)Nc4ccc(F)cc4)CC3)[nH]n2)c1	i	1%	?	?	nt	nt	nt
COc1ccc(-c2nc3ccccc3s2)cc1NC(=O)c1ccccc1OC	nt	nt	nt	nt	18%	10%	?
CN1CCN(c2ccc(-c3cc4c(ccn4C)c(C(=O)NCCC(N)=O)n3)cc2)CC1	7.1µM*	-3%[70.6 µM]	79µM*	71µM*	26%[49.3 µM]	17%[49.3 µM]	14µM*
CCOc1ccccc1C(=O)Nc1nc2c(s1)CC(C)CC2 (stereo unspecified)	nt	nt	nt	nt	14%	8%	4.4µM*
CCOc1ccc2nc(NC(=O)c3ccccc3)sc2c1	nt	nt	nt	nt	?	?	0.88µM*
O=C(NCc1ccc(C(F)(F)F)cc1)c1cc(Br)cn2ccnc12	i	-16%	-22%	?	nt	nt	nt
COc1ccc2cc(C3CN(C(=O)CNC(=O)C(C)C)CCO3)ccc2c1 (stereo unspecified)	8.9µM*	4%	-19%	-25%	?	?	?
NC(=O)C1CCCN(c2ncnc3c2cnn3-c2ccccc2)C1 (stereo unspecified)	nt	nt	nt	nt	?	?	11µM*
Cc1ccc(-c2cc3c(=O)n(CCNC(=O)c4cccnc4)ccn3n2)c(C)c1	8.9µM*	5%	?	?	30%	?	?
Cc1ccc(-c2nc(-c3ccccn3)no2)cc1Cl	nt	nt	nt	nt	4.4µM*	?	0.62µM*
O=C1N(c2ccccc2)C[C@H]2CN(Cc3ccccc3)CCN12	14µM*	-21%[70.6 µM]	-18%[138 µM]	-26%[172 µM]	10%[49.3 µM]	11%[49.3 µM]	?
O=C1CC(c2ccccc2)N(C(=O)CNC(=O)Nc2ccc3c(c2)OCCO3)CCCCCN1 (stereo unspecified)	10µM*	-2%	-2%	-2%	15%	14%	?
O=C(N[C@H]1C[C@H]2C(=O)NC[C@@H](CCC(=O)N3CCN(c4ccccn4)CC3)N2C1)c1ccccc1	i	-2%	-7%	-1%	nt	nt	nt
Cc1ccc(C2Cn3nnc(C(=O)N4CCC(C(=O)NCc5ccncc5)CC4)c3CO2)cc1 (stereo unspecified)	14µM*	-4%	-29%	1%	7%	?	?
Cc1ccc(NC(=O)c2ccc3oc(-c4cccnc4)nc3c2)cc1	nt	nt	-37%[138 µM]	-16%[172 µM]	nt	nt	nt
COc1ccc(-c2nn(-c3ccccc3)cc2CN2CCCC(CO)C2)c(F)c1 (stereo unspecified)	i	-2%	?	?	nt	nt	nt
COc1ccc(C(=O)NCCn2ccn3nc(-c4ccc(C)cc4C)cc3c2=O)cc1F	1.3µM*	?	?	?	32%	?	3.5µM*
CCN1c2cc(C(=O)Nc3ccc4c(c3)OCCO4)ccc2C(=O)N2CCCCCC21 (stereo unspecified)	11µM*	?	?	18µM*	21%	18%	?
O=C(C1CCCN1C(=O)c1ccc(F)cc1)N1CCC(N2Cc3cccn3C2=O)CC1 (stereo unspecified)	nt	nt	-20%	-12%	nt	nt	nt
CN1c2cc(C(=O)Nc3ccccc3)ccc2C(=O)N2CCCCC21 (stereo unspecified)	7.1µM*	-20%	-19%	?	17%	16%	?
COc1ccc(N2CCN(C(=O)CCn3ccn4nc5c(c4c3=O)CCCC5)CC2)cc1	i	-2%	-16%	-17%	nt	nt	nt
CCCN1CCC(N2CCC3(CC2)CC(C(=O)N2CCOCC2)N(C)C3)CC1 (stereo unspecified)	nt	nt	-21%	-2%	nt	nt	nt
COCc1cc(C[C@H]2CNCC[C@H]2CC(=O)N(C)Cc2ccccc2)no1	i	-2%[70.6 µM]	-5%[174 µM]	-6%[172 µM]	nt	nt	nt
CN(c1ccc(NC(=O)Nc2ccc(OC(F)(F)F)cc2)cc1)c1ccnc(Nc2cccc(S(N)(=O)=O)c2)n1	nt	nt	nt	nt	16%	9%	2%
COc1ccc(C(=O)N2CCCC(c3nc(-c4ccccc4)no3)CCNC(=O)CC2)c(OC)n1 (stereo unspecified)	7.9µM*	?	-15%	-21%	17%	15%	?
CC(=O)c1ccc(NS(=O)(=O)c2cccc(S(=O)(=O)c3ccc(Cl)cc3)c2)cc1	nt	nt	nt	nt	14%	9%	-10%
O=C(COc1ccc(Cl)cc1)Nc1ccc(-c2nc3ccccc3s2)c(O)c1	nt	nt	nt	nt	15%	11%	1%

High-throughput results (PubChem)
